# Measurements taken from PubChem BioAssay (NCI).
# About 83,000 compounds went through this panel and 20% of them were active in at least one assay; those are over-represented in the sample as a whole.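 Step 1: grow cells in 96-well plates. Step 2: add test compound at a single concentration. Step 3: incubate 48 h. Step 4: record percent growth.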 A number with no mark means an inactive call. Active and inactive are the calls of the source. The calls were made as follows: active = growth percent below 10; inactive = the rest.
# Experiments:
# Test in all cases: NCI-60 one-dose screen, 48 h (100 = growth as untreated, 0 = no growth, -100 = all killed)
# Conditions in all cases: 10 µM unless noted
# HCT-15 colon = tested on: HCT-15 colon
# HT29 colon = tested on: HT29 colon
# SNB-75 CNS = tested on: SNB-75 CNS
# SNB-19 CNS = tested on: SNB-19 CNS
# U251 CNS = tested on: U251 CNS
# PC-3 prostate = tested on: PC-3 prostate
# SK-MEL-5 melanoma = tested on: SK-MEL-5 melanoma
# UACC-62 melanoma = tested on: UACC-62 melanoma
# LOX IMVI melanoma = tested on: LOX IMVI melanoma
# SK-MEL-28 melanoma = tested on: SK-MEL-28 melanoma
# SK-MEL-2 melanoma = tested on: SK-MEL-2 melanoma
# EKVX NSCLC = tested on: EKVX NSCLC
# SN12C renal = tested on: SN12C renal
# UO-31 renal = tested on: UO-31 renal
# TK-10 renal = tested on: TK-10 renal
# ACHN renal = tested on: ACHN renal
# CAKI-1 renal = tested on: CAKI-1 renal
# A498 renal = tested on: A498 renal
# CCRF-CEM leukemia = tested on: CCRF-CEM leukemia
# MOLT-4 leukemia = tested on: MOLT-4 leukemia
SMILES,growth (HCT-15 colon),growth (HT29 colon),growth (SNB-75 CNS),growth (SNB-19 CNS) [%],growth (U251 CNS),growth (PC-3 prostate),growth (SK-MEL-5 melanoma),growth (UACC-62 melanoma),growth (LOX IMVI melanoma),growth (SK-MEL-28 melanoma),growth (SK-MEL-2 melanoma),growth (EKVX NSCLC),growth (SN12C renal),growth (UO-31 renal),growth (TK-10 renal),growth (ACHN renal),growth (CAKI-1 renal),growth (A498 renal),growth (CCRF-CEM leukemia),growth (MOLT-4 leukemia)
CC/C(=C(\c1ccc(Cl)cc1)c1ccc(OCCN2CCCCC2)cc1)c1ccc(O)cc1,2.22% (active),-37.2% (active),40.5%,61.1,0.575% (active),30.4%,2.53% (active),71%,-91.5% (active),-63.4% (active),57.2%,68%,62.5%,38.4%,68.5%,60.4%,62.3%,87.2%,23.1%,-5.41% (active)
O=C1CCCC1[n+]1ccccc1 (stereo not given),97.1%,61.4%,86.3%,103,84.4%,81.7%,104%,96.5%,99%,84.3%,85.3%,92.6%,104%,90%,79.4%,105%,92.4%,126%,105%,113%
O=C(Nc1nc(Cl)nc(Nc2ccc(N3CCOCC3=O)cc2)n1)c1ccc(Cl)s1,94.2%,94.3%,103%,88.2,85.4%,85.4%,91.3%,87%,62.1%,96%,84%,102%,92.1%,91.5%,120%,95.7%,99.8%,85.7%,80.9%,85.2%
O=C1C=CC2(O)OC/C(=C\c3ccccc3)C(O)=C2C1=O (stereo not given),-6.43% (active),17.8%,38.8%,27.6,-35.2% (active),0.717% (active),31.3%,-64.1% (active),-82.8% (active),51.9%,53.4%,54.1%,-30.7% (active),-91.5% (active),11.5%,-70.5% (active),10.6%,108%,2.55% (active),7.42% (active)
O=[N+]([O-])c1ccccc1Sc1ccccc1[N+](=O)[O-],99.1%,92%,80.8%,106,90.6%,87.5%,97.3%,100%,91.8%,109%,97.2%,91.2%,99.3%,75.5%,85.2%,102%,-54.5% (active),81.2%,107%,94.8%
Nc1c(C(=O)Nc2cccc3ncccc23)sc2nc3c(cc12)CN(Cc1ccccc1)CC3,74.2%,81.7%,84.2%,82.3,88%,77%,19.2%,53.5%,88.6%,81.7%,57.3%,76.4%,82.1%,70.2%,89.4%,88.6%,74.1%,72.1%,69.6%,48.5%
N#Cc1c(-c2ccccc2)nc2c(c(-c3ccccc3)nn2-c2ccccc2)c1-c1ccc(N2CCCCC2)cc1,107%,110%,84.2%,99.3,96.8%,90.5%,99.2%,92.8%,96%,106%,110%,99.5%,99.4%,84.9%,103%,101%,86.1%,97.7%,96.5%,95.5%
CCOC(=O)CNC1=C(Cl)C(=O)N(Cc2ccc(Cl)cc2)C1=O,110%,105%,97.9%,98.6,100%,97.7%,102%,104%,95.9%,106%,101%,100%,99.1%,66.6%,102%,101%,95.4%,90.3%,102%,98.2%
CC(C)(C)c1ccc(C(=O)N/N=C/c2ccc(O)cc2O)cc1,14.1%,26.4%,37.6%,28.4,19.6%,34.9%,-46.1% (active),4.25% (active),2.62% (active),27.8%,38.3%,21.5%,23.3%,12.2%,40.1%,15.2%,15%,13.6%,9.83% (active),13.3%
FC(F)(F)c1[nH]ncc1-c1nc2ccc3[nH]ncc3c2c2c1CCCC2,12.7%,6.93% (active),8.42% (active),17.7,5.69% (active),21%,-73.7% (active),9.03% (active),-38.2% (active),2.24% (active),-18.4% (active),3.77% (active),12.5%,-26.8% (active),1.15% (active),5.04% (active),9.85% (active),-60.5% (active),6.43% (active),-30% (active)
c1ccc(-c2nc3ccccc3[nH]2)c(OCCCCCOc2ccccc2-c2nc3ccccc3[nH]2)c1,58%,74.8%,89.8%,91.7,74.5%,43.4%,58.9%,59.1%,62%,45.9%,85.4%,68.2%,63.4%,58.6%,100%,89.4%,104%,71.5%,-44.1% (active),56.3%
Cc1nc(N/N=C/c2cn(-c3ccccc3)nc2-c2cc3ccccc3oc2=O)sc1N=Nc1ccccc1,56.1%,85.2%,50.4%,91.9,93.1%,85.8%,93.3%,71%,89.5%,87.6%,93.7%,102%,97.6%,70.7%,106%,98%,69.7%,77%,94.3%,85.1%
CC1=C(Cl)C(=O)c2cc(C)ccc2C1=O,100%,103%,88.9%,106,96.2%,89.6%,101%,96%,100%,94.9%,99.9%,94.2%,93.7%,73.3%,108%,96.9%,86.7%,97.2%,102%,98.1%
COc1nc(/C=C\Nc2ccc3c(c2)OCCOCCOCCOCCO3)nc(OC)n1,91.5%,99.5%,72.3%,103,103%,99.4%,97.5%,93.3%,92.1%,104%,108%,91.8%,93.2%,79.5%,81.9%,99.8%,93.1%,75.7%,118%,107%
COc1ccc(C2[C@@H](Cl)C(=O)N2c2cc(OC)c(OC)c(OC)c2)cc1Cl (stereo not given in full),11%,-3.88% (active),75.7%,32.1,5.8% (active),25.1%,-23.8% (active),36.3%,20.9%,69.6%,15%,35.4%,29.1%,45.3%,63.9%,33.6%,26.5%,-6% (active),9.36% (active),13.5%
